From PubChem BioAssay AID1619 (SRMLSC, 2009)
In all, about 220,000 compounds went through this assay and about 830 (0.38%) were called active.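 How the source made its calls: active means compound inhibiting the enzyme by more than half at any dose during confirmatory dose-response retesting; inconclusive means strong single-dose inhibitors picked by rank but not retested; inactive means the rest.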 The list is a sample of the results. Results with a measured potency or affinity are listed apart.

Target: Leucine aminopeptidase (Plasmodium falciparum (isolate 3D7)) (UniProt Q8IL11)
Assay: P. falciparum M17LAP inhibitors, primary screen, biochemical, fluorogenic H-Leu-NHMec substrate, 1536-well (AID 1619);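 further: plate controls were full reaction with DMSO carrier for no effect and no enzyme background for full effect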
Settings: recombinant M17LAP, H-Leu-NHMec fluorogenic kinetic assay; at 30 µM; hits give high values

Sequence of Leucine aminopeptidase (Plasmodium falciparum (isolate 3D7)) (Q8IL11 whole entry, looked up): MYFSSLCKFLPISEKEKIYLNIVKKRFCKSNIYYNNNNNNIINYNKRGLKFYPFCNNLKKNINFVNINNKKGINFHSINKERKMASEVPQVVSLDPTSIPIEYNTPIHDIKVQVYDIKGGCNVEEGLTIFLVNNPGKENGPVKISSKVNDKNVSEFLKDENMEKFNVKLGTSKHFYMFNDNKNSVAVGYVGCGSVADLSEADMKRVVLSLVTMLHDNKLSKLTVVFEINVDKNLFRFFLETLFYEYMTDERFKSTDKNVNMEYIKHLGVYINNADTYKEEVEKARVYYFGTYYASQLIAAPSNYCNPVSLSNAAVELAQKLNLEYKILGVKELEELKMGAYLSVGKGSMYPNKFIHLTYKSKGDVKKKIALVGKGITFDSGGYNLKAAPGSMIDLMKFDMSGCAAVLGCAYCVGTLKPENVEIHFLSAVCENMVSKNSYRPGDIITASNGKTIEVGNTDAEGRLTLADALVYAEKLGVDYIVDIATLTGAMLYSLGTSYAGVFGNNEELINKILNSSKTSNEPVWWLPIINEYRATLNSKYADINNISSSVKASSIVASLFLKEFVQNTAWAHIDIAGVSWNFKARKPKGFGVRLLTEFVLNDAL

inhibition, inactive:
C=CCOC(=O)C1=C(C)Nc2[nH]c(=O)[nH]c(=O)c2C1c1ccccc1 (stereo not given) 16.9%
COc1ccc(Nc2nc3[nH]c(=O)cc(O)c3s2)cc1 23.2%
N#C/C(=C/c1cn(CC(=O)O)c2ccccc12)C(=O)NCc1ccccc1 21.3%
N#C/C(=C/c1cn(CC(=O)O)c2ccccc12)C(=O)Nc1ccccc1 10.1%
Cc1cc2cc(C)c3nnc(SCC(=O)Nc4ccc(S(=O)(=O)N5CCCCC5)cc4)n3c2cc1C -1.16%
O=C(CCN1C(=O)c2ccccc2C1=O)Nc1cccc(S(=O)(=O)NC2=NCCC2)c1 22.4%
COC(=O)c1ccc(C(=S)N2CCCCC2)cc1 3.47%
CCOc1ccc(NC(=O)c2ccc(NCC(=O)N3CCCCCC3)cc2)cc1 -2.72%
Cn1c(=O)c2c(nc(Br)n2Cc2ccccc2Cl)n(C)c1=O 0.26%
Cc1ncc([N+](=O)[O-])n1Cc1ccccc1F 10.8%
O=C(c1ccco1)N1CCN(C(=O)c2ccccc2[N+](=O)[O-])CC1 4.98%
O=C(c1ccc([N+](=O)[O-])cc1)N1CCN(C(=O)c2ccco2)CC1 2.53%
CC(=O)Nc1ccccc1NC(=O)C/C(C)=N/NC(=O)c1ccncc1 7.62%
N#C/C(=N\Nc1ccc(Cl)cc1)C(=O)c1ccsc1 4.01%
CCC(C)NC(=O)c1ccc2c(SCC(=O)O)c3c(nc2c1)CCCC3 (stereo not given) 25.2%
COc1cc(NC(=O)c2ccc3c(SCC(=O)O)c4c(nc3c2)CCCC4)cc(OC)c1OC 8.1%
CCCCNC(=O)c1ccc2c(SCC(=O)O)c3c(nc2c1)CCCC3 45.8%
CC(C)CCNC(=O)c1ccc2c(SCC(=O)O)c3c(nc2c1)CCC3 7.01%
O=C(Nc1ccc(Cl)cc1)c1cc(S(=O)(=O)N2CCOCC2)cs1 1.6%
Cc1ccc(C)c(S(=O)(=O)N2CCN(C(=O)c3cnccn3)CC2)c1 6.85%
CC1=NNC(=O)C1CCC(=O)N/N=C/c1ccccc1 (stereo not given) -4.86%
CC1=NNC(=O)C1CC(=O)N/N=C/c1sccc1C (stereo not given) 9.78%
CC1=NNC(=O)C1CCC(=O)N/N=C/c1ccc(C)cc1 (stereo not given) 5.32%
CCCCCC(=O)N/N=C/c1ccccc1[N+](=O)[O-] 36.9%
CC1=NNC(=O)C1CCC(=O)N/N=C/c1ccc(Cl)cc1Cl (stereo not given) 11.1%
CC1=NNC(=O)C1CCC(=O)N/N=C/c1c(Cl)cccc1Cl (stereo not given) -1.12%
O=C1CC(CC(=O)N/N=C/c2ccccc2[N+](=O)[O-])=NN1 56.8%
O=C(Cc1c(F)cccc1Cl)Nc1cc(S(=O)(=O)N2CCCCC2)ccc1N1CCOCC1 10.3%
COc1cccc(Nc2cc(C)nc3nc(C)nn23)c1 1.55%
Cc1cc(C)c(NC(=O)CCCOC(=O)C2=COCCO2)c(C)c1 12.3%
O=C(NCc1ccco1)C(c1ccccc1)N(Cc1cccnc1)C(=O)Cn1nnc2ccccc21 (stereo not given) 2.12%
CCOC(=O)N1CCC(NC(=O)c2cc(S(=O)(=O)N3CCOCC3)ccc2F)CC1 -2.28%
O=C(Nc1ccc(F)c(F)c1)c1cnc(-c2ccccc2)nc1-c1ccccc1 6.48%
COc1ccccc1NC(=S)NCCc1c[nH]c2ccccc12 1.87%
CC1(C)CC2CC(C)(CN2Cc2c(O)ccc3ccccc23)C1 (stereo not given) -1.68%
CC1C(=O)NN=C1C(=O)N/N=C/c1ccco1 (stereo not given) 5.8%
O=C(CCC(=O)N/N=C/c1ccco1)N/N=C/c1ccco1 6.28%
CCOC(=O)CC(=O)CSc1nc2ccc(OC)cc2cc1C -7.77%
COc1ccc2cc(C)c3nnc(SCC(=O)Nc4cc(OC)c(OC)cc4C(=O)O)n3c2c1 3.81%
CCc1cc2cc(OC)ccc2nc1SCC(=O)NNC(=O)c1ccco1 -4.39%
COc1ccc(OC)c(NC(=O)CSc2nc3ccccc3cc2Cc2ccccc2)c1 -12.8%
CC(C)CN(CC(C)C)S(=O)(=O)N1CCC(C(=O)NCc2ccc3c(c2)OCO3)CC1 -3.17%
CC(C)S(=O)(=O)C1=NSC2=NC(=O)/C(=C\c3ccc(-c4cccc(C(=O)O)c4)o3)C(=N)N21 46.5%
Cc1ccc(-n2cccc2/C=C2/C(=N)N3C(=NC2=O)SN=C3S(C)(=O)=O)cc1 26.3%
N=C1/C(=C\c2ccc(-c3ccc(C(=O)O)cc3)o2)C(=O)N=C2SC=C(c3ccccc3)N12 23.3%
CS(=O)(=O)C1=NSC2=NC(=O)/C(=C\c3ccc(-c4ccccc4)o3)C(=N)N21 55.5%
Cc1ccc(-n2nc(C)c3c2OC(N)=C(C#N)C3c2ccncc2)cc1 (stereo not given) 21.6%
Cc1cc(C(=O)NC2CCCCC2)on1 13.6%
O=C(COC(=O)c1cncc(Br)c1)NCc1ccccc1 -0.29%
C/C(=N/O)c1no[n+]([O-])c1/C(C)=N\O 4.25%
COC(=O)CSc1nc2cc(Cl)ccc2c(=O)n1C1CCCC1 -2.31%
Cc1c(N=C(N)/N=C(\N)Nc2ccc(Br)cc2)c(=O)n(-c2ccccc2)n1C -11.5%
CC1CCCCN1S(=O)(=O)c1ccc(N(C(=O)c2cnccn2)C(C(=O)NC2CCCCC2)c2cccs2)cc1 (stereo not given) -5%
CC(C)C(=O)c1cc2c(cc1NC(=O)c1cccs1)OCCO2 2.83%
CC(OC(=O)c1cc2c(ccc3ccccc32)oc1=O)c1nc2ccccc2s1 (stereo not given) -3.25%
Cc1cc(NCc2ccc3c(c2)OCO3)n2nc(C)nc2n1 -0.05%
COc1cccc(-c2nnn(CC(=O)Nc3ccc(C)cc3C)n2)c1OC -10%
COc1cccc(-c2nnn(CC(=O)NC3CCCC3)n2)c1OC 13.1%
CC(=O)c1cc(CN2CCN(CC=C(C)C)C(CCO)C2)cs1 (stereo not given) -1.16%
CC1(C)CC(C#N)(N2CCOCC2)CCO1 (stereo not given) -15.2%
COc1cccc2c(SCC(=O)N/N=C/c3ccc(O)cc3O)cc(C)nc12 16.9%
COc1cccc2c(SCC(=O)N/N=C/c3ccccc3)cc(C)nc12 2.63%
Cc1ccc2nc(C(O)C(O)c3nc4ccc(C)cc4[nH]3)[nH]c2c1 (stereo not given) 12.8%
COc1ccc(/C=N/NC(=O)c2[nH]c(C)c(C(=O)N/N=C/c3ccc(OC)cc3)c2C)cc1 -5.84%
Cc1[nH]c(C(=O)N/N=C/c2ccc(N(C)C)cc2)c(C)c1C(=O)N/N=C/c1ccc(N(C)C)cc1 -3.97%
O=C(N/N=C/c1cccs1)c1c[nH]c2ccccc12 19.5%
O=C(COc1ccc(C(=O)c2ccccc2)cc1)NCC(=O)Nc1ccccc1Br 0.07%
O=C1/C(=C/c2cccnc2)CCC/C1=C\c1cccnc1 12.8%
Cn1c(-c2ccccc2)n[nH]c1=S -6.39%
N#Cc1cc(-c2ccccc2)nn1-c1ccccc1 -15.3%
O=C(CN1C(=O)CSC1=O)Nc1ccc2c(c1)OCCO2 53.7%
CCOc1ccccc1C(=O)Nc1nncs1 -3.85%
O=C(Nc1ccccc1C(=O)Nc1nncs1)c1ccccc1 11.8%
Cc1nnc(NC(=O)c2ccccc2Br)s1 -1.4%
O=C(Nc1nncs1)c1cccnc1Cl 26.3%
CCCCc1nc2sc3c(c2c(=O)[nH]1)CCC3 -6.58%
COc1ccccc1C1SCCN1S(C)(=O)=O (stereo not given) -6.23%
COc1cccc(OCC(=O)O/N=C(\N)c2ccc(OC)c(OC)c2)c1 -15%
CCOC(=O)CCC(=O)c1c(C)oc2ccc(OC)cc12 9.88%
COc1ccc2oc(C)c(C(N)=O)c2c1 2.03%
O=C1NC[C@H](Cc2ccc(O)cc2)N(CCc2cccc3ccccc23)C1=O -2.35%
CCOc1ccc(N2C(=O)C3CCCN3C2=O)cc1 (stereo not given) -1.37%
COc1ccc(NC(=O)CN2C(=O)CSC2=O)cc1 30.1%
CCOC(=O)c1ccc(NC(=O)CN2C(=O)CSC2=O)cc1 19%
CCOC(=O)c1ccc(NC(=O)CN2C(=O)CCC2=O)cc1 -7.84%
O=C(CN1C(=O)C2CC=CCC2C1=O)Nc1ccc(S(=O)(=O)Nc2ncccn2)cc1 (stereo not given) 1.4%
COc1ccc(NC(=O)CN2C(=O)CSC(C)C2=O)c(OC)c1 (stereo not given) 37.7%
CCOc1ccc(NC(=O)CN2C(=O)NC(CCSC)C2=O)cc1 (stereo not given) 27.7%
CCOc1ccc(NC(=O)C2CCC(N3C(=O)C4CC=CCC4C3=O)CC2)cc1 (stereo not given) 48%
Cc1cccc(OCCSc2nncn2C)c1 -2.41%
O=C1c2ccccc2C(=O)N1CSc1nnc(Nc2ccccc2F)s1 4.65%
CN(C)c1oc(-c2ccccc2Cl)nc1S(=O)(=O)c1ccccc1 0.69%
Cc1cccc(C)c1NC(=S)N/N=C/c1ccccc1C(=O)O 7.19%
COc1cc(/C=C/C(=O)OCC(=O)Nc2ccccc2Cl)cc(OC)c1OC 7.2%
Cc1ccccc1C(=O)NC(CC(C)C)C(=O)OCC(=O)c1c(N)n(C)c(=O)n(C)c1=O (stereo not given) -1.49%
